This note sets out measurements from PubChem BioAssay.

SMILES strings stand for the structures.

The target of one experiment is Tumor necrosis factor receptor superfamily member 10B (Homo sapiens) (UniProt O14763). The experiment is described as follows: caspase-8 TRAIL sensitization, hit retest, confirmation, cell-based, NB7+caspase-8, with/without TRAIL, luminescence panel (AID 651596). As to conditions: NB7 neuroblastoma + caspase-8, TRAIL sensitization, luminescence viability, with TRAIL, mean of runs, at 10 µM, stronger effect = higher value; in the data active = activity above about 50%; inactive = the rest.
Chain of Tumor necrosis factor receptor superfamily member 10B (Homo sapiens) (O14763 whole entry, looked up): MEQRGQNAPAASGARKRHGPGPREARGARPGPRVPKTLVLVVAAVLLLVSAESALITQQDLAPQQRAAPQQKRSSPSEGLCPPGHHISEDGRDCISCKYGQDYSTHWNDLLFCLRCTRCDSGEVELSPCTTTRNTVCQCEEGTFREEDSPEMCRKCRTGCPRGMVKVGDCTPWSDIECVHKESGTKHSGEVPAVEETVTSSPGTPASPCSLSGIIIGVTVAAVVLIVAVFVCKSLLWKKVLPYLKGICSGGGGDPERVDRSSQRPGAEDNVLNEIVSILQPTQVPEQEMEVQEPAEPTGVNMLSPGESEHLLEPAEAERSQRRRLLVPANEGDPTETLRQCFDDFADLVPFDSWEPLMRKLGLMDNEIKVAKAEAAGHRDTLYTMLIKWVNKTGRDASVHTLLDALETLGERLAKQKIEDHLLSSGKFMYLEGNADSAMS
Consider `CC(C)(C)OC(=O)NCc1ccc(NC(=O)c2nc[nH]c2C(=O)NCCCCNC(=O)c2[nH]cnc2C(=O)Nc2ccc(CNC(=O)OC(C)(C)C)cc2)cc1`, for which the activity came to 95.1%.
For `COc1ccccc1NC(CC(=O)c1ccccc1)C(=O)OCC(=O)c1ccc(C)cc1` (stereo not drawn), the activity is 65%.
The same measure, in the same setting: for `CC(C)(C)c1ccc(-c2nnc(N)s2)cc1` the value was 64.7%; for `CC1(C(=O)N/N=C/c2c(F)c(F)c(F)c(F)c2F)CC1(Cl)Cl` (stereo not drawn), 91.5%.
For the compound `CCCCCCCC(=O)Nc1ccc(C(=O)N/N=C/c2cccc([N+](=O)[O-])c2)cc1`, the activity was determined as 69.3%.
As to `Nc1ccc(C(=O)NN2C(=O)[C@H](Cl)C2c2ccc(Cl)cc2)cc1` (stereo partly drawn), the activity is 99.3%.
With `Cc1cc(C)nc(Nc2nc(-c3ccccc3)cs2)n1`, the activity is 72.5%.
Still for that read-out and setting: for `CN1CCN(c2ccc3sc(-n4ccc5ccccc54)nc3c2)CC1` the value was 76.2%; for `Cc1ccc(Nc2nc(N)c3ccccc3n2)cc1Cl`, 75.7%; for `Cc1ccc(C2CC2c2n[nH]c(=S)n2-c2ccc(Cl)cc2)cc1` (stereo not drawn), 63%.
On the same count and under the same terms, for `CC(C)Nc1ncnc2c1cnn2-c1ccc(Cl)cc1` the value was 60.6%; for `COc1ccccc1NC(CC(=O)c1ccccc1)C(=O)OCC(=O)c1ccc(Br)cc1` (stereo not drawn), 65.4%; for `C#CCN(C[C@@H]1[C@@H](OC(=O)Nc2cccs2)[C@@H](OC(=O)Nc2cccs2)Cn2c(=O)ccc(=O)n21)S(=O)(=O)c1ccc(C)cc1`, 96.5%.
Still for that read-out and setting: for `Cc1cccc(NS(=O)(=O)c2ccc3c(c2)Cc2cc(S(=O)(=O)Nc4cccc(C)c4C)ccc2-3)c1C` the value was 72.1%.
Take `C(=C\c1nc2ccccc2[nH]1)/c1ccccc1`: the activity was found to be 93.8%.
As for `O=C(NC(=S)Nc1ccc(Br)cn1)c1cccs1`, the activity is 71.7%.
The same measure, in the same setting: the figure for `NC(=S)NN=C1c2ccccc2-c2c(F)c(F)c(F)c(F)c21` is 72.1%.
On the same count and under the same terms, for `COc1ccc(C(=O)Nc2nnc(SCC(=O)NC3CCCC3)s2)c(OC)c1` the value was 74.1%.
Same read-out and setting: for `CN(C)C=Nc1ccc2nc3c(cc2c1)[nH]c1ccccc13` the value was 76.7%.

System in a further experiment: not listed separately
Described as above. To be noted: NB7 neuroblastoma + caspase-8, without TRAIL, luminescence viability, without TRAIL, mean of runs, at 10 µM.
Regarding `CCCCCCCN(C(=O)CCl)c1ccccc1C`, the activity was 98.1%.
Take `O=C(Nc1ccc(NC(=O)C2CC2)cc1)c1ccco1`: the activity was determined as 39.1%.
The same measure, in the same setting: for `O=C(Cn1ncc(Cl)c(Cl)c1=O)c1ccc2c(c1)OCCO2` the value was 76%; for `CCOc1ccc(N2C(N)=NC(N)=NC2(C)C)cc1`, 82.9%.
In the case of `Cc1cc(Br)c(OCc2ccc(C(=O)N/N=C/c3ccc[nH]3)cc2)c(Br)c1`, the activity stood at 86.5%.
With `COC(=O)c1cccc(NC(=O)c2cc3ccccc3o2)c1`, the activity was determined as 58.6%.
`O=C(COC(=O)c1ccccc1C(=O)c1ccc(Cl)c([N+](=O)[O-])c1)NC1CC1`: the activity worked out at 99.3%.
For `OCC1OC(n2ccc3c2ncn2ncnc32)C(O)C1O` (stereo not drawn), the activity came to 95.3%.
Consider `Cc1nc2c(-c3ccccc3)cnn2c(N)c1-c1ccccc1`, for which the activity was 90.9%.
Still for that read-out and setting: the figure for `Cc1ccc2cc(/C=N/Nc3nc4ccccc4[nH]3)c(Cl)nc2c1` is 83.6%; for `COc1ccc(/C=C/c2cc(-c3ccc(C)cc3)o[n+]2C)cc1` it is 90.6%; for `O=C(/C=C\Nc1ccccn1)c1ccc(Cl)cc1` it is 63.3%.
Same read-out and setting: for `N#CCCCC#Cc1ccc2c(c1)COc1c3ccccc3nn1-2` the value was 75.6%; for `COC(=O)Cn1c(=O)c(C(=O)CCl)c(N)n(Cc2ccccc2)c1=O`, 94.7%; for `Cc1ccc2oc(/N=C(\N)NC(=O)C3CC3)nc2c1`, 71%.
As for `CN(C)S(=O)(=O)c1ccc(C(=O)Nc2nnc(SCC(=O)N3CCOCC3)s2)cc1`, the activity amounted to 66%.
As for `Cc1cc(/C(N)=N/OC(=O)c2ccccc2Cl)no1`, the activity is 68.1%.
For `Cc1cc(Cl)n2c(nc3cc(F)c(F)cc32)c1C#N`, the activity is 99.3%.
On the same count and under the same terms, the figure for `Cc1nc2cc(NC(=O)Nc3ccccc3Cl)ccc2n1C` is 78.2%.
On the same count and under the same terms, the figure for `O=C(N/N=C\c1ccc(CNS(=O)(=O)c2ccc(Cl)cc2)o1)C(=O)Nc1ccc(Oc2ccccc2)cc1` is 91.1%; for `CC(C)(C)OC(=O)NCc1ccc(NC(=O)c2nc[nH]c2C(=O)NCCCCNC(=O)c2[nH]cnc2C(=O)Nc2ccc(CNC(=O)OC(C)(C)C)cc2)cc1` it is 96.2%; for `COc1ccccc1NC(CC(=O)c1ccccc1)C(=O)OCC(=O)c1ccc(C)cc1` (stereo not drawn) it is 69%.
Same read-out and setting: the figure for `CC(C)(C)c1ccc(-c2nnc(N)s2)cc1` is 66.7%; for `CC1(C(=O)N/N=C/c2c(F)c(F)c(F)c(F)c2F)CC1(Cl)Cl` (stereo not drawn) it is 98.4%; for `CCCCCCCC(=O)Nc1ccc(C(=O)N/N=C/c2cccc([N+](=O)[O-])c2)cc1` it is 75.9%.
For `Nc1ccc(C(=O)NN2C(=O)[C@H](Cl)C2c2ccc(Cl)cc2)cc1` (stereo partly drawn), the activity is 99.5%.
The same measure, in the same setting: the figure for `Cc1cc(C)nc(Nc2nc(-c3ccccc3)cs2)n1` is 71.3%; for `CN1CCN(c2ccc3sc(-n4ccc5ccccc54)nc3c2)CC1` it is 64.5%.
Still for that read-out and setting: the figure for `Cc1ccc(Nc2nc(N)c3ccccc3n2)cc1Cl` is 73.1%; for `Cc1ccc(C2CC2c2n[nH]c(=S)n2-c2ccc(Cl)cc2)cc1` (stereo not drawn) it is 45.3%; for `CC(C)Nc1ncnc2c1cnn2-c1ccc(Cl)cc1` it is 67.4%.
On to `COc1ccccc1NC(CC(=O)c1ccccc1)C(=O)OCC(=O)c1ccc(Br)cc1` (stereo not drawn), for which the activity was found to be 57.2%.
`C#CCN(C[C@@H]1[C@@H](OC(=O)Nc2cccs2)[C@@H](OC(=O)Nc2cccs2)Cn2c(=O)ccc(=O)n21)S(=O)(=O)c1ccc(C)cc1`: the activity came to 95.8%.
Still for that read-out and setting: for `Cc1cccc(NS(=O)(=O)c2ccc3c(c2)Cc2cc(S(=O)(=O)Nc4cccc(C)c4C)ccc2-3)c1C` the value was 77.5%; for `C(=C\c1nc2ccccc2[nH]1)/c1ccccc1`, 93.6%.
Turning to `O=C(NC(=S)Nc1ccc(Br)cn1)c1cccs1`, the activity turned out to be 73.2%.
On the same count and under the same terms, for `NC(=S)NN=C1c2ccccc2-c2c(F)c(F)c(F)c(F)c21` the value was 71.4%; for `COc1ccc(C(=O)Nc2nnc(SCC(=O)NC3CCCC3)s2)c(OC)c1`, 69.8%; for `CN(C)C=Nc1ccc2nc3c(cc2c1)[nH]c1ccccc13`, 76.3%.
